Measured values: PubChem BioAssay (NCI)
The panel holds about 83,000 compounds, 20% with a hit somewhere; the sample as a whole holds those more often.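 Each cell line was grown in a 96-well plate and treated with one concentration of compound for 48 hours. Values below 10 were considered active.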 Unmarked numbers belong to inactive results. Calls of active or inactive are those of the source.

These compounds were tested on SW-620 colon (assay: NCI-60 one-dose screen, 48 h (100 = growth as untreated, 0 = no growth, -100 = all killed)). Details: 10 µM unless noted.
Procedure: Growth inhibition of the SW-620 human tumor cell line is measured as a screen for anti-cancer activity. Cells are grown in 96 well plates and exposed to the test compound for 48 hours. Compounds are tested at a single concentration, which is 10^-5 M for most compounds. The reported endpoint is percent growth (GI% or GIPRCNT), where numbers from 0 - 100% represent growth inhibition, and numbers from -100% - 0 represent cell death. For example, a value of 40 represents 60% growth inhibition. A value of 0 means no net growth occurred over the course of the experiment. A value of -40 indicates 40% of cells at the beginning of the experiment died by the end of the experiment. A value of -100 means all cells are dead at the end of the experiment.
NCI-60 Human Tumor Cell Lines Screen was performed using the standard one-dose NCI protocol, which is described in more detail at https://dtp.cancer.gov/discovery_development/nci-60/default.htm.
Compounds with GIPRCNT values below 10 were considered active. Activity score was based on GIPRCNT using the following formula: […]
Score is 0 for GIPRCNT values of 100 or above, 50 for GIPRCNT values of 0, and 100 for GIPRCNT values of -100.

Row | Structure (SMILES) | growth
1 | C/C(=N\NC(N)=S)c1nnn(-c2ccc([N+](=O)[O-])cc2)c1C | 94.9%
2 | Cc1[nH]c(C(=O)Nc2ccc(C(N)=O)cc2N2CCOC(C)C2)c(Cl)c1Cl (stereo not given) | 109%
3 | COc1ccc(C(=O)c2c(N)c(C#N)cn2-c2ccc(Cl)cc2Cl)cc1 | 98.3%
4 | O=S(=O)(NCCCNc1nccc(-c2[nH]c(-c3ccccc3)nc2-c2ccc(F)c(O)c2)n1)c1ccccc1 | 133%
5 | O=C1/C(=C/C=C/c2ccco2)SC(=S)N1Cc1ccccc1 | 94.2%
6 | O=C(/C=C/c1ccc(F)cc1)Nc1cccc2cccnc12 | 101%
7 | O=C(/C=C/c1cccc(C(F)(F)F)c1)Nc1cccc(C(F)(F)F)c1 | 33.5%
8 | O=C(CCCCCCN1CC(=O)N2[C@@H](c3ccc(Cl)s3)c3[nH]c4ccccc4c3C[C@H]2C1=O)NO | 33.2%
9 | O=C1C(SCc2ccccc2)=C(Cl)CN1c1ccccc1 | 102%
10 | O=C(CSc1nc2ccccc2c(=O)n1-c1ccc(Cl)c(Cl)c1)Nc1ccc(S(=O)(=O)Nc2ccc(Cl)nn2)cc1 | 89.7%
11 | CN1CCN(c2ccc(Nc3nc(NCCNS(=O)(=O)c4ccc(Cl)cc4)c4sccc4n3)cc2)CC1 | 94.7%
12 | Cc1ccc(NC(=O)/C=C/c2ccc(OCCCOc3ccc4c(C)cc(=O)oc4c3)cc2)cc1 | 83.5%
13 | C#CCOc1cccc(-c2nc(N)nc(Nc3ccccc3SSc3ccccc3Nc3nc(N)nc(-c4cccc(OCC#C)c4)n3)n2)c1 | 71.4%
14 | CCN(CC)CCOc1ccc(C(=C(C)c2ccc(OC)cc2)c2ccc(OCCN(CC)CC)cc2)cc1 | -35.7% (active)
15 | NS(=O)(=O)c1ccc(Nc2nc(N/N=C/C=C/c3ccccc3)nc(Nc3ccccc3)n2)cc1 | 51.1%
16 | CN1CCN(Cc2ccc(/C=N/Nc3ccnc4cc(Cl)ccc34)cc2)CC1 | 69.9%
17 | CC(=O)C1=C(C)NC(NNc2ccccc2)=NC1c1ccc([N+](=O)[O-])cc1 (stereo not given) | 73.6%
18 | CC(Nc1ncnc2ccc(-c3cnc4cnccn34)cc12)c1ccccc1 (stereo not given) | 85.7%
19 | Cn1ncc2c(C(=O)c3ccc(F)cc3)nc(C(C)(C)C)nc21 | 95.9%
20 | Cc1ccc(OCc2occc2C(=O)N2CCOCC2)cc1 | 102%

Row | Structure (SMILES) | growth
21 | O=C(/C=C/c1ccc(Cl)c(Cl)c1)Nc1ncc(Cc2ccc(Cl)c(Cl)c2)s1 | 33.3%
22 | Cc1ccc2c(n1)C(=O)C(Cl)=C(Nc1ccc(C(=O)OC(C)(C)C)cc1)C2=O | -42% [9.25 µM] (active)
23 | O=C(CSc1nnc(-c2ccc(Cl)cc2)n1-c1ccccc1)Nc1cccc(F)c1 | 30.9%
24 | O=C(CN1CCN(c2cc(=O)[nH]c3ccc(F)cc23)CC1)N(c1ccccc1)c1ccccc1 | 104%
25 | CC(=O)c1cc(C(=O)N2c3ccccc3Sc3ccccc32)n2c1ccc1ccccc12 | 41.6%
26 | COc1ccc2[nH]cc(-c3nn4cc(-c5ccncc5)nc4s3)c2c1 | 66.3%
27 | CCCNNC(=O)c1ccc(-c2ccc(NC(=O)CCCCCCC(=O)N[C@H](C(=O)N3C[C@H](O)C[C@H]3C(=O)N[C@@H](C)c3ccc(-c4scnc4C)cc3)C(C)(C)C)cc2)cc1 | 12.1%
28 | O=C1Nc2ccccc2/C1=N\c1nnc(-c2ccccc2)o1 | 95.3%
29 | CCNCCOc1ccc(/C(=C(/CC)c2ccc(Cl)cc2)c2ccc(OCCCN(C)C)cc2)cc1 | -62.1% (active)
30 | CN1CCN(c2ccc(C(=O)/C=C/c3cc(F)cc(C(F)(F)F)c3)cc2)CC1 | 20%
31 | N#C/C(=N\Nc1ccc(F)cc1)C(=O)Nc1cc(-c2ccccc2)nn1-c1ccccc1 | 17.5%
32 | CNC(=O)c1cc(N2CCc3cc(NC(=O)Nc4ccc(N5CCOCC5)c(C(F)(F)F)c4)ccc32)ccn1 | 34.6%
33 | Cc1ccc2c(n1)C(=O)C(Cl)=C(Nc1cccc(C)c1C)C2=O | -9.92% (active)
34 | NC(=O)c1ncn2c(=O)n(CCF)nnc12 | 40.4%
35 | O=c1[nH][nH]c(-c2ccc(F)cc2)c1-c1nc2ccccc2s1 | 105%
36 | C=C(C)[C@@H]1CC[C@]2(COP(=O)(OCC)OCC)CC[C@]3(C)[C@H](CC[C@@H]4[C@@]5(C)CC[C@H](OP(=O)(OCC)OCC)C(C)(C)[C@@H]5CC[C@]43C)[C@@H]12 | 38.4%
37 | C/C(=C(\c1ccc(O)cc1)c1ccc(OCCN2CCCCCC2)cc1)c1ccc(Cl)cc1 | -2.89% (active)
38 | COc1ccc2sc(NC(=O)CCCCCCNC(=O)C(O)(O)C(F)(F)F)nc2c1 | 5.18% (active)
39 | CN(C)CCNc1ccc2ncc(C#Cc3cncc(C(=O)Nc4ccc(CN5CCN(C)CC5)c(C(F)(F)F)c4)c3)n2n1 | -6.29% (active)
40 | COc1cccc2c1[C@H](OC)[C@]13O[C@@]1(C2=O)[C@H](O)[C@H](C)[C@@](O)(C(=O)[C@@H]1O[C@H]1C)[C@@H]3O | -14.7% (active)
